Screening results (PubChem)
Only some compounds are listed: those with a hit (about 6.1% of all), similar ones and a draw of the others.
D1 antagonist = blocks dopamine activation of the human D1 receptor. HEK293 TREx D1 cells, calcium flux, dopamine EC80; stronger effect = lower value. activity change, negative = inhibition, % at 10 µM. 3.2% of 360,000 active. AID 504652; in the data active = activity change below about -30%; note: % is set by controls: 0 for no effect and ±100 for the full control effect
Target sequence (P21728 whole entry, looked up): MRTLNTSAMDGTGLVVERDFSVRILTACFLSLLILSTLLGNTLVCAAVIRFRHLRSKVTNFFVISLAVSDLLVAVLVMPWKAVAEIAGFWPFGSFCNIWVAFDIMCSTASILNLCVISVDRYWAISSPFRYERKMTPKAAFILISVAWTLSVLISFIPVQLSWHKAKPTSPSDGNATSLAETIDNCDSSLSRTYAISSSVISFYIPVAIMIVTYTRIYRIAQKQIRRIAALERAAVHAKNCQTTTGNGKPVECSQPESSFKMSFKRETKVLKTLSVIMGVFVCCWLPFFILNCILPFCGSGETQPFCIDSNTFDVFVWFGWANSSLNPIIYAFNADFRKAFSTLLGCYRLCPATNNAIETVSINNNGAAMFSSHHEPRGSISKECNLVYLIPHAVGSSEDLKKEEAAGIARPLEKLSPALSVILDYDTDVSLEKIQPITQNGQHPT
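After overnight tetracycline induction at 30 C, force-coupled D1 HEK293 cells took up a no-wash calcium dye at room temperature. Compounds were added and monitored 180 s, and the response to EC80 dopamine was then recorded.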
D1 ag = agonists of human D1 dopamine receptor. P21728. HEK293 T-REx D1 cells, calcium flux, agonist mode. activation, % at 2 µM. 1% of 360,000 active; in the data active = activation above about 30%; note: 0% is about no effect
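Tetracycline-induced HEK293 TREx D1 cells, force-coupled to calcium signalling, were dye-loaded with a no-wash calcium kit. Compound was pin-added after a 10 s baseline. Fluorescence was read kinetically at 1 cycle/s for 180 s, with calcium rises flagged as agonism.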
D1 PAM = enhances dopamine response at the human D1 receptor | HEK293 TREx D1 cells, calcium flux, dopamine EC20 potentiation | potentiation, % at 10 µM | 0.036% of 360,000 active; in the data active = potentiation above about 30%; note: 0% is about no effect
DRD3 antagonist = antagonists of human D3 dopamine receptor. P35462. D3R cells, DiscoveRx beta-arrestin luminescence, antagonist mode; stronger effect = lower value. max response, negative = inhibition, %. 2.5% of 360,000 active. AID 652054; in the data active = max response below about -50%; inconclusive = no clear call, values can overlap the other calls; note: % is set by controls: 0 for no effect and ±100 for the full control effect
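Cells expressing the human receptor were seeded at 1500 cells/well, incubated overnight at 37 degrees C in 5% CO2, then exposed to library compounds with dopamine controls for 90 minutes at 37 degrees C before luminescent detection.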
DRD3 agonist = agonists of human D3 dopamine receptor | max activation, % | D3R DiscoveRx beta-arrestin cells, luminescence, 90 min | P35462 | AID 652048 | 0.58% of 410,000 active; in the data active = max activation above about 30%; note: 0% is about no effect
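Agonist mode: compounds and dopamine controls were applied to plated cells for 90 min at 37 degrees C after an overnight attachment at 1500 cells/well. Luminescent read-out followed 30 - 60 minutes at room temperature with DiscoveRx detection reagent.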
* hit, by the source's call; ? = inconclusive; nt = no result given; ! = a repeat was not active.

SMILES	D1 antagonist	D1 ag	D1 PAM	DRD3 antagonist	DRD3 agonist
COc1ccc(Nc2nc(N)nc(CSc3nc(C)cc(C)n3)n2)cc1	-9.0	-0.7	-1.7	-61.2*	-11.1
CCCCNC(=O)C[C@@H]1C[C@@]2(C(=O)OC)CC(C)(C)CC=C2N(CCc2ccc(OC)c(OC)c2)C1=O	nt	nt	nt	4.8	-2.6
CCC(=O)N1CCc2cc(Br)cc(S(=O)(=O)CCC(=O)N(C)c3cccc(C)c3)c21	13.9	0.0	-1.6	nt	7.9
Cc1ccc(C)c(OCCC(=O)OCC(=O)Nc2ccc(N3CCOCC3)cc2)c1	-52.7*	9.4	-4.8	0.1	-12.4
CC1CCN(CCCCOc2cccc(Br)c2)CC1	-1.9	20.7	-3.8	?	-31.7
O=C(NCCS(=O)(=O)N1CCN(c2ccccc2F)CC1)C1CC(=O)N(c2ccccc2)C1 (centres undefined)	3.9	114.8*!	-2.1	-0.7	-5.9
NC(=O)c1ccc(NC(=O)c2ccc(CN3CCOCC3)cc2)cc1	-14.3	2.4	1.4	28.1	1.1
Cc1ccc2c(=O)cc(C(=O)Nc3cccc(Cl)c3C)oc2c1C	14.2	0.1	-1.3	nt	-0.4
Cn1c(=O)c(=O)n(C)c2cc(C(=O)NCc3ccccc3Cl)ccc21	3.3	1.0	-2.6	nt	-0.6
COC(=O)C1Cc2ccccc2CN1S(=O)(=O)c1ccc(F)cc1 (centres undefined)	-36.0*	0.3	-3.5	?	-3.4
CC(C)[C@H](NC(=O)OC(C)(C)C)c1nnc(S(=O)(=O)Cc2c(F)cccc2Cl)o1	-16.1	3.0	-1.3	?	-19.7
Cc1ccc(NC(=S)Nc2ccc(Br)cc2)cc1	-33.4*	14.1	-15.0	15.1	-0.5
O=C(Nc1nnc(S(=O)(=O)N2CCCCCC2)s1)c1ccccc1Cl	-40.7*!	8.0	-6.7	13.5	-0.4
O=C(c1ccccc1)c1ccc2c(c1)OCCCO2	-40.4*	1.1	-2.7	-0.6	17.0
O=C(Nc1cccc(F)c1)Nc1cnccn1	-30.8*	5.6	-5.7	-10.3	-1.0
Cc1ccc(S(=O)(=O)N2CCCCC2)c(C)c1NS(C)(=O)=O	nt	6.7	-5.1	-0.8	16.9
COc1ccc(-c2csc(C(C)(O)c3ccc(F)c(F)c3)n2)cn1 (centres undefined)	nt	nt	nt	10.0	-3.9
CCOCCCNC(=O)C(c1ccc(Cl)cc1)N(Cc1cccs1)C(=O)c1ccc(NC(C)=O)cc1 (centres undefined)	7.6	7.9	-1.0	nt	4.5
COc1cc(CNC(C)(C)CO)cc(Br)c1OCc1ccc(Cl)cc1Cl	15.5	27.5	-4.7	-2.3	1.4
CCOC(=O)c1c(NC(=O)CSc2nnc(-c3cccnc3)o2)sc(C(C)=O)c1C	-34.7*	1.5	4.7	-15.1	2.1
COc1cc(/C=C2\SC(=S)N(NC(=O)c3ccccc3O)C2=O)ccc1O	-1.3	90.1*	-4.8	-15.7	-3.2
COc1cc(NC(=O)C/C(C)=N/NC(=O)C(=O)NCCO)c(OC)cc1Cl	-3.2	2.6	-7.9	-16.1	-4.6
CCc1cc(=O)oc2c(C)c(OCC(=O)NCCCN3CCCC3=O)ccc12	8.6	4.5	1.4	2.7	-2.6
CCC1=NN(C(=O)CCc2ccccc2)C(O)(C(F)(F)F)C1 (centres undefined)	-5.4	1.7	-0.6	?	-2.3
CC(C)OC(=O)/C(C#N)=C\c1cccnc1	11.0	0.5	2.0	1.8	-1.6
SMILES	D1 antagonist	D1 ag	D1 PAM	DRD3 antagonist	DRD3 agonist
CCOC(=O)c1ccc(N2C(=O)c3n[nH]c(-c4cccs4)c3C2c2cccc(F)c2)cc1 (centres undefined)	16.0	-1.8	2.2	nt	6.3
COc1ccc(CCNC(=O)c2ccc(S(=O)(=O)N(C)c3ccccc3)cc2)cc1OC	-3.6	2.8	2.1	26.8	17.4
O=C(NCC1CCCO1)c1ccc(OC2CCN(C(=O)C3CC3)CC2)cc1 (centres undefined)	-34.0*	0.1	2.7	13.9	-3.9
Cn1c(CCc2ccc(N)cc2)nc2ccccc21	1.3	1.5	-3.3	-51.3*	-7.2
Cc1cc(NC(=O)CN2C(=O)C(C)(C)c3ccccc32)ccc1Br	-23.7	1.6	-3.0	nt	-6.8
COc1ccc(S(=O)(=O)n2c(C)nc3ccccc32)cc1C	-74.7*	7.4	-1.5	2.8	1.8
C=CCNC(=O)CSc1nnc(-c2ccc(S(=O)(=O)N3CCCC3)cc2)n1C	-4.7	6.0	nt	8.9	0.1
COc1ccc(NC(=O)N(C)C[C@@H]2OCc3cnnn3CCCC(=O)N([C@@H](C)CO)C[C@H]2C)cc1	nt	nt	nt	9.3	4.8
CCOc1cc(C(=O)Nc2ccc(N3CCN(S(C)(=O)=O)CC3)cc2)cc(OCC)c1OCC	11.0	0.8	5.3	9.5	2.4
Cc1cccc(-c2nc3ccccc3n2Cc2ccccc2)c1	-49.5*	52.6*	0.1	nt	1.5
CC(C)NC(=O)c1cc(C2CCCCN2C(=O)OCCF)on1 (centres undefined)	nt	nt	nt	42.3	8.4
CCNc1nc(N)c(C(=O)c2ccc(Cl)s2)s1	3.6	1.0	-4.3	-51.1*	-1.6
Cc1ccc(-c2nc(N)sc2CC(=O)OCC(=O)NCCC(C)C)cc1	-57.1*	1.3	-4.8	-16.4	-2.9
Clc1ccccc1CN(Cc1ccccc1)c1ncnc2nc[nH]c12	9.0	-4.3	0.9	-64.1*	1.5
OC(COCc1cccs1)CN1CCN(c2ccccn2)CC1 (centres undefined)	-11.9	0.9	-0.1	-24.9	57.0*
CCOc1cccc(/C(O)=C2/C(=O)C(=O)N(Cc3cccnc3)C2c2ccco2)c1 (centres undefined)	3.2	1.4	-0.8	-5.3	-1.3
COC(C[C@H]1O[C@@H]1C(=O)COCc1ccccc1)OC	nt	nt	nt	-5.5	32.2*
COc1ccccc1/C=C/CN1CCC(Oc2cc(C(=O)NC3CC3)ccc2OC)CC1	-73.0*	11.2	-5.2	-76.9*	-7.2
O=C(/C=C/c1cccc([N+](=O)[O-])c1)c1ccc([N+](=O)[O-])o1	nt	nt	nt	-136.7*	-62.6
Cc1cc(C(=O)CSc2nc3ccccc3[nH]2)c(C)n1CC1CCCO1 (centres undefined)	-32.9*	14.0	-7.8	79.2	18.6
Cc1ccc(OCC(=O)N2CCCCC2)c(Br)c1	17.1	-0.4	1.9	14.1	5.7
Cc1ccc(-n2cc(-c3ccccc3)c3c(=O)[nH]cnc32)cc1	-66.1*	0.9	-19.1	10.4	0.0
C/C=C/C1=CC(=O)C[C@H](c2ccc(OC)c(OC)c2)C1	0.3	-0.9	3.9	8.5	2.5
S=C(Nc1ccc(Cl)cc1Cl)NC1CCN(Cc2ccccc2)CC1	-16.1	14.7	-8.8	-27.8	-6.3
CC(=O)OCCNc1cc(Sc2nc3ccccc3[nH]2)c2nonc2c1[N+](=O)[O-]	-21.3	4.4	-14.4	-79.0*	-28.4
Cc1cc(S(=O)(=O)N2CCCOC2CNC(=O)C(=O)NCCCN2CCOCC2)ccc1F (centres undefined)	-11.4	2.0	-2.5	9.2	-1.1
NS(=O)(=O)c1ccc(NC(=O)CSc2ccccc2)cc1	4.8	7.0	-4.5	26.3	8.3
COc1ccccc1NC(=O)Nc1nc(C(N)CCc2ccccc2)cs1 (centres undefined)	nt	nt	nt	-96.0*	-17.5
Cc1cc(C)c(C(=O)OCC(=O)Nc2cccc(S(=O)(=O)N3CCCCC3)c2)c(C)c1	0.3	36.9*	3.0	13.4	4.8
CCc1nc2ccc(C(=O)N3CCN(C(C)=O)CC3)cn2c1N(CCC(C)C)CCN(C)C	nt	nt	nt	0.0	-19.0
